Data taken from PubChem BioAssay AID652017 (The Scripps Research Institute Molecular Screening Center, 2013).
Out of some 370,000 compounds screened, about 3,800 (1%) were called active. No stated cut-off is given here; in the data, active means activation above about 7.8%; inactive means the rest. For the sample, actives were picked, then their nearest neighbours and some compounds at random.

Test: SMARCA2 (BRM) function activators, primary screen, cell-based, luminescence, high throughput (AID 652017);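 further: 0% = vehicle wells and 100% = reference activator wells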
Details: MG213 cells, MMTV-luciferase reporter, dexamethasone, overnight; at 9.1 µM; hits give high values

| Structure (SMILES) | activation |
| --- | --- |
| COC(=O)CCC(=O)N1CCCC(CO)(Cc2ccccc2)C1 (configuration not stated) | 3.15% (inactive) |
| COC(=O)c1cc2c(N)c(C(=O)c3ccc(Cl)cc3)sc2nc1C(OC)OC | -4.26% (inactive) |
| COC(=O)C1CN(Cc2ccc(F)cc2)CCS(=O)(=O)N1Cc1ccc(Cl)cc1 (configuration not stated) | -2.03% (inactive) |
| CCOc1cc(NC(=S)NCCCN(C)C)c(OCC)cc1NC(=O)C1CC1 | 1.16% (inactive) |
| COc1ccc(/C=C/C(=O)Nc2ccc(C34CC5CC(CC(O)(C5)C3)C4)cc2)cc1OC | 9.95% (active) |
| O=C(O)CSCc1ccc(C(=O)O)o1 | 0.73% (inactive) |
| CC(C)(C)OC(=O)NCCc1ccccc1/C=C/S(=O)(=O)NCc1ccc(F)cc1 | -3.29% (inactive) |
| Cc1csc(Nc2ccc(Cl)cc2)[n+]1-c1ccc(Cl)cc1 | -3.27% (inactive) |
| O=C(Nc1nnc(CCc2ccccc2)s1)C1CCCO1 (configuration not stated) | 8.46% (active) |
| O=C(Nc1ccc(F)cc1)c1cc2c(s1)CCCC2 | 10.2% (active) |
| CC(=O)OCCN1CCCC12CCC(c1ccccc1)CC2 (configuration not stated) | -0.56% (inactive) |
| Cc1ccnc(-n2sc3ccccc3c2=O)n1 | 1.96% (inactive) |
| COc1ccc([C@H]2OC(=O)C[C@H]2C(=O)N2CCN(c3ccccc3F)CC2)cc1OC | -3.16% (inactive) |
| O=C(O)c1ccc(COc2c(F)c(F)cc(F)c2F)o1 | 8.75% (active) |
| N#Cc1ccccc1OC[C@@H](O)CN1CCC(C(O)(c2ccccc2)c2ccccc2)CC1 | -4.74% (inactive) |
| N#CCC[C@H]1CC[C@]2(CCCN(Cc3ccc(Cl)cc3)C2)O1 | -3.04% (inactive) |
| Cc1ccc(S(=O)(=O)N2C[C@@H]3CCCC[C@@H]3[C@@H](C)[C@H]2c2cn(Cc3ccccc3)c3ccc(F)cc23)cc1 | -2.92% (inactive) |
| CSc1nnc(SCc2nc3sc(C(=O)O)c(C)c3c(=O)[nH]2)s1 | -1.68% (inactive) |
| Cc1ccc(CN(N=Nc2nonc2N)c2nonc2N)c(C)c1 | -3.9% (inactive) |
| Cc1cc(NS(=O)(=O)c2ccc(NC(=O)CSc3nnc(SCc4ccc(F)cc4)s3)cc2)nc(C)n1 | -5.48% (inactive) |
| CN1CCC[C@@H]1CCO[C@](C)(c1ccccc1)c1ccc(Cl)cc1 | -5.64% (inactive) |

| Structure (SMILES) | activation |
| --- | --- |
| CCC(=O)OCCCN1C(=O)CCC12CCC(c1ccccc1)CC2 (configuration not stated) | -3.5% (inactive) |
| COc1ccccc1Cn1c(CO)nc2ccccc21 | -2.13% (inactive) |
| Cc1ccc(C(=O)Nc2nc3ccc(Cl)cc3s2)o1 | 12.3% (active) |
| COc1cccc(CNC(=O)C2CCCN(c3nc4ccccc4o3)C2)c1OC (configuration not stated) | -3.99% (inactive) |
| C/C(CC(=O)NC(C)(C)C)=N\NC(=O)c1ccco1 | 8.95% (active) |
| Cn1nccc1/C=N\NC(=O)c1ccc(Cl)cc1 | -0.88% (inactive) |
| COc1ccccc1-c1sc2ccccc2c1-c1ccc(Br)nc1 | -0.09% (inactive) |
| CCCn1nc(C(=O)NNC(=O)CSCC(=O)Nc2cc(C)on2)c2ccccc2c1=O | -2.41% (inactive) |
| COC(=O)c1ccc(/C=C/c2c(-c3ccc(OC)cc3)sc3ccccc23)cc1 | 3.05% (inactive) |
| CCN(CC)CCCNC(=O)Cn1cnc2sc(C)c(S(=O)(=O)N3CCN(c4ncccn4)CC3)c2c1=O | -0.93% (inactive) |
| O=C(NCCc1ccco1)c1ccc(OCc2cn3ccccc3n2)cc1 | 6.76% (inactive) |
| CCOC(=O)c1c(C)[nH]c(C2=NNC(=NC(C)COC)SC2)c1C (configuration not stated) | 10.5% (active) |
| CSCCC(C(=O)NC(C)(C)C)n1c(-c2ccccc2)nc2ccccc21 (configuration not stated) | -3.19% (inactive) |
| c1ccc2cc3c(NCCN4CCOCC4)ccnc3cc2c1 | 15.8% (active) |
| CCN(CC)C(=O)CC[C@@H]1CC[C@]2(CCCN(S(=O)(=O)C3CCCCC3)C2)O1 | -3.43% (inactive) |
| COc1ccc(CN2C(=O)N3Cc4cc(OC)ccc4C3CS2(=O)=O)cc1 (configuration not stated) | -5.55% (inactive) |
| CC(C)CCC(C)NC(=O)c1ccc2nccnc2c1 (configuration not stated) | 0.02% (inactive) |
| CC(=O)N1CCCN(C2=Nc3ccccc3Sc3ccccc32)CC1 | -0.9% (inactive) |
| Cc1cc(C)cc(-c2nnc(SCC(=O)NC3CC3)o2)c1 | 2.96% (inactive) |
| O=C1Cc2cc(S(=O)(=O)Nc3cccc(F)c3)ccc2N1 | 9.16% (active) |
| COC(=O)c1cccc(Cn2ccc3ccc(-c4ccc5ccn(C(=O)C6CCCCC6)c5c4)cc32)c1 | -0.58% (inactive) |

| Structure (SMILES) | activation |
| --- | --- |
| Cc1ccn(CCC(=O)N2c3ccccc3CC2C)n1 (configuration not stated) | -2.39% (inactive) |
| Cc1cccc(C(=O)Nc2ccc(C(=O)/C=C/c3cccs3)cc2)c1 | 7.01% (inactive) |
| CC1(C)CC(=O)C=C(NCCCNC2CCCCC2)C1 | 10.6% (active) |
| COC(=O)[C@H](C(C)C)N(CCc1cn(Cc2ccccc2)nn1)S(=O)(=O)c1ccc(F)cc1Br | -6.28% (inactive) |
| O=C(NCc1ccccn1)c1cnc2sccn2c1=O | 8.52% (active) |
| O=C(CSc1nnc(-c2ccccn2)n1-c1ccc(Cl)cc1)Nc1ccccc1-c1ccccc1 | -4.51% (inactive) |
| CCCCn1c(SCC(=O)NCC2CCCO2)nc2ccc(N3CCOCC3)cc2c1=O (configuration not stated) | -3.78% (inactive) |
| CCOC(=O)C1=C(c2ccccc2)NC(=O)NC1c1cc(OC)c(OC)cc1OC (configuration not stated) | -1.63% (inactive) |
| Cn1c(=O)n(C)c2cc(S(=O)(=O)Nc3ccc(F)cc3)ccc21 | -2.88% (inactive) |
| COC(=O)C1CN(CCc2ccccc2)CCS(=O)(=O)N1Cc1cccc(Cl)c1 (configuration not stated) | -3.45% (inactive) |
| COc1ccccc1Nc1nnc(SC(C)C(=O)NC2CC2)s1 (configuration not stated) | -2.93% (inactive) |
| Cc1cc(C)c2nc(NC(=O)C3CCCO3)sc2c1 (configuration not stated) | 7.96% (active) |
| CC(=O)Nc1ccc(OC[C@@H](O)CN2CCC(C(O)(c3ccccc3)c3ccccc3)CC2)cc1 | -1.46% (inactive) |
| CC(C)C[C@H]1CNC(=O)C(=O)N1C[C@@H]1CCCN1C[C@H](Cc1ccccc1)N1C[C@H](CC(C)C)N(CC2CCCCCC2)C(=O)C1=O | -3.56% (inactive) |
| O=C1Oc2ccccc2C(=O)/C1=C/c1ccccc1O | 1.29% (inactive) |
| CC(=O)Oc1ccc(C(=O)Nc2nccs2)cc1 | 9.12% (active) |
| O=C(Nc1cccc(Cl)c1)c1cncn1-c1ccc(F)cc1 | -2.14% (inactive) |
| CCOC(=O)C1(Cc2ccccc2)CCN(Cc2cn(C(C)=O)c3ccccc23)CC1 | -3.37% (inactive) |
| COc1ccc(CN2C/C(=C/c3ccccc3)N3C(=O)C[C@@H](c4ccccc4)N=C23)c(OC)c1 | -4.07% (inactive) |
| CC(C)COc1ccc(C(=O)NNC(=O)CCC(=O)c2cccs2)cc1 | 0.68% (inactive) |
| Cc1ccccc1CN1CCCCC(NC(=O)c2cccc(C#N)c2)C1=O (configuration not stated) | -3.87% (inactive) |

| Structure (SMILES) | activation |
| --- | --- |
| CCN(CC)C(=O)CC[C@H]1CC[C@]2(CCCN(Cc3ccc(Cl)cc3)C2)O1 | -0.46% (inactive) |
| Cc1ccc2nnn(Cc3cccc(C(C)(C)C)c3O)c2c1 | -2.51% (inactive) |
| c1csc(-c2nnc(SCc3nc4ccccc4[nH]3)o2)c1 | -0.75% (inactive) |
| Cc1ccc(NC(=S)N2CCN(c3ncccn3)CC2)cc1C | 2.65% (inactive) |
| CCOC(=O)c1sc2nc(CSc3ccccc3)[nH]c(=O)c2c1C | 9.98% (active) |
| CN1C(=O)C2(OCCCO2)c2cc(Cl)ccc21 | -0.14% (inactive) |
| c1ccc(Cc2nn3c(Cn4cnc5ccccc54)nnc3s2)cc1 | -3.67% (inactive) |
| CCOC(=O)C(C)n1cnc2c(nnn2-c2ccc(F)cc2)c1=O (configuration not stated) | 0.38% (inactive) |
| CC1CCC(NS(=O)(=O)c2ccc3c(c2)CC(=O)N3)CC1 (configuration not stated) | -2.52% (inactive) |
| O=C(CSc1nc2ccccc2s1)NN=Cc1ccc(O)cc1O | -6.37% (inactive) |
| Cc1ccc(-n2c(SCC(=O)Nc3ccc(S(=O)(=O)Nc4nccs4)cc3)nnc2-c2cccnc2)cc1 | -5.55% (inactive) |
| COC(=O)[C@]12C[C@H](CC(=O)NCCCN3CCCC3=O)C(=O)N(CCc3ccc(OC)c(OC)c3)C1=C[C@H](COCc1ccccc1)O[C@@H]2C | -2.89% (inactive) |
| CC1(C)CC(=O)C=C(NCCN2CCNCC2)C1 | -1.09% (inactive) |
| Cc1ccc(O)c(CNc2nc3ccccc3n2C)c1 | 9.3% (active) |
| Cc1ccc(NS(=O)(=O)c2ccc(C(C)C)cc2)cc1S(=O)(=O)N1CCOCC1 | -0.94% (inactive) |
| COc1ccc(N=C(C)c2sc3ccccc3c2O)cc1 | 11.4% (active) |
| Cc1cc(Br)ccc1NC(=O)CCCOc1cc(=O)n(C)c2ccccc12 | -2.55% (inactive) |
| CCCNC(=O)Nc1ccc2c(c1)C(=O)N(C)[C@H]1CC[C@H](CC(=O)NCC3CCCCC3)O[C@@H]1CO2 | -2.38% (inactive) |
| Cn1c2ccc(F)cc2c2nnc(NN)nc21 | 11.8% (active) |
